Consider 56 compounds from ChEMBL document CHEMBL3988442, “University of Dundee, Small-Polar-MMV Screening Library” (2021).

Out of some 48,000 compounds screened, about 13,000 (27%) showed an effect of 50% or more. This is one part of the list.

This assay relates to Wolbachia pipientis. The assay is described as follows: Anti-Wolbachia Cell-Based Screen. Type of assay: functional. On the set-up: scale not given: in the data most compounds retested in dose-response had high values. The conditions noted are these: 5 µM.
On to `Cc1cc(CNC(=O)c2cc(COc3cncc(Cl)c3)on2)n[nH]1`, for which the “Percent Effect” value is recorded as -4.866%.

As to `CCN(CC)C(=O)Cn1cc(C(=O)NCCCc2scnc2C)nn1`, the “Percent Effect” value is listed as 7.072%.

Take `CC(C)(NCC(=O)NC(=O)NC1CC1)c1ccc2c(c1)OCO2`: the “Percent Effect” value amounted to 94.42%.

Take `COCCN1CCCC1(C)c1nc(C)cc(N)n1` (stereo unspecified): the “Percent Effect” value amounted to 125.2%.

As to `NC(=O)Cn1ccc(NC(=O)C2(c3cccc(F)c3)CCC2)n1`, the “Percent Effect” value is -8.022%.

On to `COCCCN(C(=O)c1ccc(-n2ccnc2)cc1)C1CCN(C)CC1`, for which the “Percent Effect” value is given as -6.688%.

Take `CCC(Nc1nccc(C2CCCC2)n1)c1ccccn1` (stereo unspecified): the “Percent Effect” value is on record as 15.43%.

Consider `CNC(=O)C1CCN(c2cc(C3CCNCC3)nc(C)n2)C1` (stereo unspecified), for which the “Percent Effect” value is given as 9.34%.

Consider `Cn1nccc1C(=O)N1CCN(C(=O)C2CC2)[C@@H]2CS(=O)(=O)C[C@@H]21`, for which the “Percent Effect” value came out at 14.29%.

`CCn1cc(NC(=O)NCC(c2cccs2)N(C)C)cn1` (stereo unspecified): the “Percent Effect” value is given as -11.74%.

With `CCOCCNc1nc(-c2ccncc2)nc2c1CCNCC2`, the “Percent Effect” value is reported as 0.459%.

`Cc1nc2n(n1)CC(NCc1nnc(C(C)(C)C)o1)CC2` (stereo unspecified): the “Percent Effect” value is on record as -15.95%.

Consider `Cc1nn(C)cc1-c1cc(C(=O)NCC(C)(C)c2ccccc2F)n[nH]1`, for which the “Percent Effect” value came out at 89.7%.

With `CCOCC1CCCN(C(=O)NCc2ccc(-c3ccn[nH]3)cc2)C1` (stereo unspecified), the “Percent Effect” value was 107.6%.

Consider `Cc1cnc(NC(=O)c2cccc(CN(C)Cc3ncccc3C)c2)s1`, for which the “Percent Effect” value is on record as 0.1885%.

For `O=C(NCCO)c1ccn(-c2ccc3ccccn23)n1`, the “Percent Effect” value turned out to be -13.14%.

For `CCn1nc2c(cc1=O)CN(Cc1nc(CCOC)no1)CC2`, the “Percent Effect” value is -7.437%.

Consider `Cc1cc(C(=O)NCCN2CCCCC2C)nn1C(C)(C)C` (stereo unspecified), for which the “Percent Effect” value came out at 107.2%.

As to `CS(=O)(=O)c1ccc2c(c1)N(C(=O)Cc1ccc(F)cc1)CCC2`, the “Percent Effect” value is on record as 9.452%.

`CS(=O)(=O)N1C[C@@H](C(=O)Nc2cnccn2)C[C@H]2OCC[C@H]21`: the “Percent Effect” value amounted to -10.64%.

In the case of `Cc1noc(C(C)C)c1C(=O)NCC1CCCN1Cc1ccccc1` (stereo unspecified), the “Percent Effect” value is listed as -8.242%.

Take `CC(N)C(=O)N1CCC(Oc2cccc(C(F)(F)F)c2)CC1` (stereo unspecified): the “Percent Effect” value came to -15.39%.

`O=C(c1cncc(N2CC[C@@]3(O)CCNC[C@H]3C2)n1)N1CCCC1`: the “Percent Effect” value is reported as -7.566%.

As for `CN(CCc1ccncc1)C(=O)c1sccc1OC(F)F`, the “Percent Effect” value is listed as -13.92%.

Take `COc1cc(NC(=O)CCn2nc(-c3cccs3)oc2=O)cc(OC)c1`: the “Percent Effect” value is reported as 106.6%.

Regarding `Cn1cc(CN2CC[C@@H]3[C@@H]2CCN3Cc2ccc3c(c2)OCO3)cn1.O=C(O)C(F)(F)F.O=C(O)C(F)(F)F`, the “Percent Effect” value was -8.648%.

For `CCS(=O)(=O)N1CCC(c2nccn2Cc2ccncc2)CC1`, the “Percent Effect” value is listed as 17.72%.

Turning to `Cc1cn2c(=O)c(-c3ccnc(NC4CCOCC4)n3)cnc2s1`, the “Percent Effect” value turned out to be 101.9%.

Regarding `CC(NCC1CCN(CCO)CC1)c1ccc(C(F)(F)F)cc1` (stereo unspecified), the “Percent Effect” value was 4.315%.

Take `O=C(NCC1CCC2(CC1)OCCO2)c1cccc(-n2cccn2)c1`: the “Percent Effect” value came to 116.2%.

As to `CC(C)CN1CCC2(C=C(C(=O)N3CCCC3)c3ccccc32)CC1.O=C(O)C(F)(F)F`, the “Percent Effect” value came out at 13.87%.

In the case of `Cc1noc([C@@H]2CC[C@@H]3[C@@H](CCN3S(=O)(=O)C3CC3)O2)n1`, the “Percent Effect” value is -8.52%.

In the case of `N#Cc1cnn(CCN2CCOC(CNc3cccnn3)C2)c1` (stereo unspecified), the “Percent Effect” value is on record as -39.45%.

`CC(=O)N1CCC(c2nc3ccc(C)cn3n2)CC1`: the “Percent Effect” value was found to be 109.2%.

In the case of `CN(Cc1cc(Br)cn1C)C(=O)Cc1cccc(O)c1`, the “Percent Effect” value is -22.7%.

Turning to `OC1(CNc2ccc(Br)cn2)CCOCC1`, the “Percent Effect” value is 9.923%.

Consider `CCNS(=O)(=O)c1ccc2c(c1)c(=O)n(CC)c(=O)n2CC`, for which the “Percent Effect” value was 90.08%.

In the case of `CC1c2cc(F)ccc2CCN1CCS(=O)(=O)C(C)C` (stereo unspecified), the “Percent Effect” value worked out at 14%.

On to `O=C(O)C(F)(F)F.O=C1CC[C@H]2[C@H](CCN2c2ncc(F)cn2)N1c1ccccc1`, for which the “Percent Effect” value was 111.8%.

Consider `COc1cccc(C(=O)N(C)Cc2ncc(C)c(OC)c2C)c1OC`, for which the “Percent Effect” value is -3.642%.

Take `O=C(NCc1ccc(Cl)s1)c1cc(CN2CCCC(O)C2)on1` (stereo unspecified): the “Percent Effect” value came out at 3.439%.

With `Cn1cc(CN2CCC3(CC2)CN(c2cccnc2)C(=O)CO3)cn1`, the “Percent Effect” value is 89.07%.

On to `CSc1cccc(NC(=O)N2CCCC(CNC(=O)c3ccco3)C2)c1` (stereo unspecified), for which the “Percent Effect” value is recorded as -2.877%.

On to `CSc1nccc(NCC2CNCCO2)n1` (stereo unspecified), for which the “Percent Effect” value is reported as 3.575%.

`CC(C)N(Cc1cccc(Cl)c1)Cc1nnsc1Cl`: the “Percent Effect” value worked out at 2.005%.

With `Cc1nccc(C2CN(Cc3cc[nH]n3)CCO2)n1` (stereo unspecified), the “Percent Effect” value is listed as -9.06%.

Regarding `COCCOCC(=O)Nc1cc(C)ccc1F`, the “Percent Effect” value is given as 111.1%.

As to `Cc1cc(C)n(CC(C)CNC(=O)N(C)Cc2ccco2)n1` (stereo unspecified), the “Percent Effect” value stood at 23.18%.

Consider `COc1ccc(C(=O)NCC(c2cccn2C)N2CCCC2)c(OC)c1` (stereo unspecified), for which the “Percent Effect” value is given as 6.724%.

Regarding `COCCn1c2c(ccc1=O)CC(NCc1cccnc1OC)CC2.O=C(O)C(F)(F)F.O=C(O)C(F)(F)F` (stereo unspecified), the “Percent Effect” value is given as 97.75%.

Consider `Cc1ccc(C)c(SCC(=O)Nc2cccc(C(=O)N(C)C)n2)c1`, for which the “Percent Effect” value worked out at -1.523%.

Turning to `CCC(NC(=O)c1cc(NC(C)=O)ccc1Cl)c1cc(C)ccn1` (stereo unspecified), the “Percent Effect” value was -8.351%.

With `Cc1nc(C)c(COc2ccc(S(=O)(=O)N(C)C)cc2)s1`, the “Percent Effect” value turned out to be 94.55%.

Take `CCCOC1CCCN(C(=O)Cn2cccc(C(F)(F)F)c2=O)C1` (stereo unspecified): the “Percent Effect” value is listed as -4.197%.

In the case of `O=C(O)C(F)(F)F.O=C(O)C(F)(F)F.O=C(O)C(F)(F)F.c1ccc(Cn2cc3c(n2)C(CNCC2CCOCC2)OCC3)nc1` (stereo unspecified), the “Percent Effect” value is given as 3.019%.

For `Cc1nc(CN2CCCC(N(C)Cc3c(C)noc3C)C2)no1` (stereo unspecified), the “Percent Effect” value is 5.065%.
